Laboratory results published in PubChem BioAssay.
Some of the results follow. Inconclusive results are not listed. Values without a mark were called inactive. Calls of active or inactive are those of the source.

Tests used:
[1] = target: Solute carrier family 12 member 5 (Homo sapiens) (UniProt Q9H2X9); assay: retest of KCC2 transport modulators without sodium – cell-based, HEK293 KCC2, thallium flux, secondary assay, confirmation (AID 1713;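 active = thallium flux slope above the same plate's solvent-only control mean plus 3 SD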); details: FluoZin2 fluorescence, at 10 µM, hits give high values
Solute carrier family 12 member 5 (Homo sapiens), sequence (Q9H2X9 whole entry, looked up): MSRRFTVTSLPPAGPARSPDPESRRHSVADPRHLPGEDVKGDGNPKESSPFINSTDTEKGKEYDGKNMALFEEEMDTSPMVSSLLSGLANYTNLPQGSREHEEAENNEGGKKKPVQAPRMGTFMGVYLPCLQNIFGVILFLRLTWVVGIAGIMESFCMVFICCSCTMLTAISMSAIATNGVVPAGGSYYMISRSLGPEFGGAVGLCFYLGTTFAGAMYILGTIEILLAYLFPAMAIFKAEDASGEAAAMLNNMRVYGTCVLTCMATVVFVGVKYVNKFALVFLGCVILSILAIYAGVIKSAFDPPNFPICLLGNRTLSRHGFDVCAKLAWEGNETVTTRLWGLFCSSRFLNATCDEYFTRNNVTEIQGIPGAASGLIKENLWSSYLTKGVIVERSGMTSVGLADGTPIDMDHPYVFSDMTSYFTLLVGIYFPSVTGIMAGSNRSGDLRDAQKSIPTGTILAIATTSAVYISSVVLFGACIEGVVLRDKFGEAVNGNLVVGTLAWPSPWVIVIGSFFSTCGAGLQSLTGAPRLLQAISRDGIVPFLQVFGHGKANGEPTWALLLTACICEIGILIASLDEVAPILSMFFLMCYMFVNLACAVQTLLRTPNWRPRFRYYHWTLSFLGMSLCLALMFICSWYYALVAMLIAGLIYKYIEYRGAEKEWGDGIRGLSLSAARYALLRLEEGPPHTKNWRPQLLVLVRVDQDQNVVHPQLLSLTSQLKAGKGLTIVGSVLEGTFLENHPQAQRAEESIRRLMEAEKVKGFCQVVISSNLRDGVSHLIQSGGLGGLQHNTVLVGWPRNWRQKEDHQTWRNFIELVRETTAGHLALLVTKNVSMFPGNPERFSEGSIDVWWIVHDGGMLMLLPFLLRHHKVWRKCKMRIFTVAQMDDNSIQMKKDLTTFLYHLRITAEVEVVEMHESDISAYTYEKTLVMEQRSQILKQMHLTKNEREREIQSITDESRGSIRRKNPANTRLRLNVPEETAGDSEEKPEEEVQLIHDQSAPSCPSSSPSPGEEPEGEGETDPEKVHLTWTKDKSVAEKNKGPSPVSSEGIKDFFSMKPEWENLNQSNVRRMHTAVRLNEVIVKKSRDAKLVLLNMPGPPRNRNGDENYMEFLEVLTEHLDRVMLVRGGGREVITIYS

PubChem AID 1714 = details: HEK293-KCC2 + bumetanide/ouabain, thallium flux FluoZin2; at 10 µM; hits give high values
[2] = target: Solute carrier family 12 member 5 (Homo sapiens) (UniProt Q9H2X9); assay: retest of KCC2 transport modulation, ouabain-free – cell-based, HEK293 KCC2, thallium flux, FluoZin2, secondary assay 2, confirmation (AID 1715;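 active = thallium flux slope more than 3 SD above or below the plate's solvent-only control mean, mostly below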;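 also: raw slope with 0.1% DMSO as baseline and bumetanide as block control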); details: HEK293-KCC2, thallium flux FluoZin2 fluorescence; at 10 µM; actives lie on both sides; F/F0 rise rate, 10–20 s post-thallium
[3] = target: Solute carrier family 12 member 5 (Homo sapiens) (UniProt Q9H2X9); assay: modulation of KCC2 thallium flux in HEK cells – cell-based, ouabain, retest, confirmation (AID 1717;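 active = thallium flux slope beyond 3 SD from same-plate DMSO control mean in most replicates, usually higher, sometimes lower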;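 also: slope of initial-normalized fluorescence between seconds 10 and 20 after thallium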); details: HEK293-KCC2, thallium flux FluoZin2 fluorescence, at 10 µM, bidirectional: low = inhibitor, high = activator
[4] = native HEK Tl+ uptake effects, second counter-screen – HEK cells, counterscreen 2, counter-screen for KCC2 modulator project, confirmation (AID 1718); details: HEK293 parental, thallium flux FluoZin-2 fluorescence slope; at 10 µM;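 also: run without ouabain in cells lacking the KCC2 cotransporter; slope of fluorescence scaled to its starting value between 10 and 20 s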
[5] = compound effects on native HEK Tl+ uptake – HEK cells, counterscreen 1, counter-screen for KCC2 modulator project, confirmation (AID 1716;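 active = thallium flux rate significantly above the same plate's solvent-only control wells, beyond their mean plus 3 SD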); details: HEK293 parental cells, thallium flux FluoZin2, ouabain; at 10 µM; baseline-ratio fluorescence slope, 10–20 s after thallium

## COc1cc(OC)cc(C(=O)NCCSCc2ccco2)c1
[1]
  normalised thallium flux (F/F0 slope): 0.00951
PubChem AID 1714;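 also: raw slope of fluorescence over initial fluorescence between 10 and 20 s after thallium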
  normalized thallium flux: 0.00654
[2]
  normalized thallium flux: 0.0289
[3]
  raw Tl+ flux slope (below DMSO = inhibition, above = activation): 0.0187
[4]
  thallium flux slope: 0.0101

## COc1cccc2sc(Nc3nc(C)c(C(C)=O)s3)nc12
[1]
  normalised thallium flux (F/F0 slope): 0.00922
PubChem AID 1714;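 also: raw slope of fluorescence over initial fluorescence between 10 and 20 s after thallium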
  normalized thallium flux: 0.0124 (active)
[2]
  normalized thallium flux: 0.0359
[3]
  raw Tl+ flux slope (below DMSO = inhibition, above = activation): 0.0215
[4]
  thallium flux slope: 0.0124

## O=C(CNCc1cccs1)Nc1cc(S(=O)(=O)N2CCCC2)ccc1Cl
[1]
  normalised thallium flux (F/F0 slope): 0.00507
PubChem AID 1714;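 also: raw slope of fluorescence over initial fluorescence between 10 and 20 s after thallium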
  normalized thallium flux: 0.00419
[2]
  normalized thallium flux: 0.0229 (active)
[3]
  raw Tl+ flux slope (below DMSO = inhibition, above = activation): 0.0155 (active)
[4]
  thallium flux slope: 0.0101

## Cn1c(CCCOc2ccc(Cl)cc2Cl)n[nH]c1=S
[1]
  normalised thallium flux (F/F0 slope): 0.00558
PubChem AID 1714;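 also: raw slope of fluorescence over initial fluorescence between 10 and 20 s after thallium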
  normalized thallium flux: 0.00856 (active)
[2]
  normalized thallium flux: 0.0217 (active)
[3]
  raw Tl+ flux slope (below DMSO = inhibition, above = activation): 0.0131 (active)
[4]
  thallium flux slope: 0.00939

## Cc1cc(C)c2cc(CN(Cc3cccs3)Cc3nnnn3CC3CCCO3)c(=O)[nH]c2c1 (centres undefined)
[1]
  normalised thallium flux (F/F0 slope): 0.0146
PubChem AID 1714
  normalized thallium flux: 0.0043
[5]
  thallium flux rate (normalised fluorescence): 0.00572 (active)
[3]
  raw Tl+ flux slope (below DMSO = inhibition, above = activation): 0.0137 (active)
[4]
  thallium flux slope: 0.00821

## O=C(Nc1ccn(Cc2ccccc2)n1)c1cccc(F)c1
[1]
  normalised thallium flux (F/F0 slope): 0.00622
PubChem AID 1714
  normalized thallium flux: 0.00499
[5]
  thallium flux rate (normalised fluorescence): 0.00698
[3]
  raw Tl+ flux slope (below DMSO = inhibition, above = activation): 0.017 (active)
[4]
  thallium flux slope: 0.00931

## O=C(Cc1csc(Nc2nc(=S)[nH]c3ccccc23)n1)NCCCN1CCN(c2cccc(Cl)c2)CC1
[1]
  normalised thallium flux (F/F0 slope): 0.0134 (active)
PubChem AID 1714
  normalized thallium flux: 0.0417 (active)
[2]
  normalized thallium flux: 0.0374
[3]
  raw Tl+ flux slope (below DMSO = inhibition, above = activation): 0.0417 (active)
[4]
  thallium flux slope: 0.0172 (active)

## COc1ccc(C2/C=C\CN(S(=O)(=O)c3cccs3)CC(=O)N2Cc2ccc(F)cc2)cc1 (centres undefined)
[1]
  normalised thallium flux (F/F0 slope): 0.00741
PubChem AID 1714
  normalized thallium flux: 0.00428
[2]
  normalized thallium flux: 0.0313
[5]
  thallium flux rate (normalised fluorescence): 0.00682
[4]
  thallium flux slope: 0.00998

## Cc1cc(C(=O)NNC(=S)Nc2ccccc2C)cs1
[1]
  normalised thallium flux (F/F0 slope): 0.00983
PubChem AID 1714
  normalized thallium flux: 0.0117 (active)
[2]
  normalized thallium flux: 0.0323
[3]
  raw Tl+ flux slope (below DMSO = inhibition, above = activation): 0.0239
[4]
  thallium flux slope: 0.0109

## COCCn1c(C)cc(C(=O)CSc2ncnc3sc4c(c23)CCC4)c1C
[1]
  normalised thallium flux (F/F0 slope): 0.0102
PubChem AID 1714
  normalized thallium flux: 0.013 (active)
[2]
  normalized thallium flux: 0.0342
[4]
  thallium flux slope: 0.0112

## O=C(c1cc(-c2ccc(O)cc2)on1)N1CCCc2ccccc21
[1]
  normalised thallium flux (F/F0 slope): 0.00967
PubChem AID 1714
  normalized thallium flux: 0.00639
[5]
  thallium flux rate (normalised fluorescence): 0.00346
[3]
  raw Tl+ flux slope (below DMSO = inhibition, above = activation): 0.0175 (active)
[4]
  thallium flux slope: 0.0111

## CCCCC(CC)CNC(=O)C(=O)C1C(=O)Nc2ccccc21 (centres undefined)
[1]
  normalised thallium flux (F/F0 slope): 0.0112
PubChem AID 1714
  normalized thallium flux: 0.0356 (active)
[2]
  normalized thallium flux: 0.0322
[3]
  raw Tl+ flux slope (below DMSO = inhibition, above = activation): 0.0309 (active)
[4]
  thallium flux slope: 0.0126

## COc1cccc(NC(=S)NC(=O)c2c(Cl)c(C)nn2C)c1
[1]
  normalised thallium flux (F/F0 slope): 0.0264 (active)
PubChem AID 1714
  normalized thallium flux: 0.063 (active)
[5]
  thallium flux rate (normalised fluorescence): 0.0727 (active)
[3]
  raw Tl+ flux slope (below DMSO = inhibition, above = activation): 0.066 (active)
[4]
  thallium flux slope: 0.0309 (active)
